Source: PubChem (National Center for Advancing Translational Sciences (NCATS))
Shown are actives, neighbours in structure and some others; about 2.6% of the full set was active somewhere.
HTT-AS promoter = activators of huntingtin-antisense promoter activity; Potency, µM (top dose mostly 57.5 µM), hits mostly activators; HEK293 HTT-AS promoter firefly luciferase reporter, 24 h; response scale: percent change from vehicle, -100% = no light; 48,000 tested, 0.24% active; further: nearly all actives have a fitted effect of over 55% in size
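Quantitative HTS used concentration series of up to 57.5 uM final on HEK293 luciferase reporter cells, 24 h at 37 degrees C. Readout was Dual-Glo firefly luminescence.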
NTMT1 inhibitor = blocks human N-terminal methyltransferase 1 activity | Q9BV86 | Potency, µM (highest dose often 114 µM), most hits filed as inhibitors | 59,000 tested, 2.5% active | AID 1645870 | NTMT1 MTase-Glo SAH luminescence, purified enzyme; further: nearly all actives have a fitted effect of over 65% in size
Target sequence (Q9BV86 whole entry, looked up): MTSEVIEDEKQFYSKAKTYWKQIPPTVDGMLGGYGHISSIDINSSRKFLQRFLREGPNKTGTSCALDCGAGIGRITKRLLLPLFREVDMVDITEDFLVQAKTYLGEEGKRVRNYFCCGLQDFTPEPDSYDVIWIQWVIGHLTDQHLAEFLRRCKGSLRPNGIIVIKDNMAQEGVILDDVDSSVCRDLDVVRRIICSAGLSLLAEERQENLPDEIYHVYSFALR
FH mod = Identification of activators of human fumarate hydratase by quantitative high-throughput screening; FH coupled MDH/diaphorase resazurin fluorescence, 15 min; Potency, µM (doses to about 79.9 µM), hits mostly inhibitors; Fumarate hydratase, mitochondrial (Homo sapiens), P07954; 54,000 tested, 0.22% active; further: the screen sought activators but most active calls are inhibition curves; nearly all actives have a fitted effect of over 45% in size
HTT prom inh = HTT promoter inhibition; HEK293 HTT promoter firefly luciferase reporter, 24 h; Potency, µM (top dose mostly 57.5 µM), hits mostly inhibitors; 48,000 tested, 0.93% active; AID 1508623; further: nearly all actives have a fitted effect of over 50% in size
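HEK293 luciferase promoter-reporter cells (2,500/well) plated 24 h, then compounds added at up to 57.5 uM final for 24 h at 37 °C. Firefly luminescence by Dual-Glo, normalized to vehicle (0%) and zero RLU (-100%).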
CLK4 inh-1 = confirmation of human CLK4 kinase inhibitors, SAR round 2 | Potency, µM (top dose mostly 76.9 µM), hits mostly inhibitors | 90 tested, 90% active | recombinant Clk4, Kinase-Glo ATP luminescence, 4.5 h | shares compounds with NTMT1 inhibitor
CLK4 inh-2 = CLK4 kinase inhibition, SAR round 2 | shares compounds with NTMT1 inhibitor | Reaction Biology kinase assay, 10 uM ATP | Potency, µM, most hits filed as inhibitors | 65 tested, 100% active; calls by dose curve
DYRK1A RBC = blocks human DYRK1A kinase in radiometric assay. shares compounds with NTMT1 inhibitor. Reaction Biology kinase assay, 10 uM ATP. Potency, µM, hits mostly inhibitors. 65 tested, 90% active. AID 504424;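 active means compounds that showed inhibition of Dyrk1a and received a fitted potency; inactive means compounds that showed no inhibition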
CLK2 inh = inhibitors of human CLK2 kinase; Reaction Biology kinase assay, 10 uM ATP; shares compounds with NTMT1 inhibitor; Potency, µM, actives largely listed as inhibitors; 65 tested, 90% active; AID 504427;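 active means compound that inhibits Clk2 kinase in the dose series, with an IC50 potency reported; inactive means no inhibition seen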
CLK3 inh = blocks human CLK3 kinase activity; shares compounds with NTMT1 inhibitor; recombinant CLK3 kinase assay, 10 uM ATP; Potency, µM, hits mostly inhibitors; 65 tested, 40% active;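 active means compounds that inhibited Clk3 enough in the ten-dose series to give a half-maximal potency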
DYRK1B inh = blocks human DYRK1B kinase activity | shares compounds with NTMT1 inhibitor | Recombinant Dyrk1b kinase assay, 10 uM ATP | Potency, µM, usual class: inhibitors | 65 tested, 80% active | AID 504429;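 active means compounds whose dose response shows an inhibitor phenotype against the kinase Dyrk1b; inactive means compounds showing no inhibitor phenotype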
CLK1 inh = inhibitors of human CLK1 kinase; shares compounds with NTMT1 inhibitor; recombinant Clk1 kinase assay, 10 uM ATP; Potency, µM, usual class: inhibitors; 65 tested, 90% active;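 active means compounds that block the splicing kinase Clk1 enough to give a fitted half-inhibition concentration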
Sfp qHTS opt = inhibits purified B. subtilis Sfp PPTase; Potency, µM (highest dose often 114 µM), usual class: inhibitors; 230 tested, 78% active; purified Sfp PPTase enzyme activity, qHTS; shares compounds with NTMT1 inhibitor
HM489 growth = Sfp PPTase inhibitors: growth inhibition of B. subtilis HM489 | AID 540353 | 220 tested, 50% active | shares compounds with NTMT1 inhibitor | Potency, µM (top dose mostly 114 µM), usual class: inhibitors | B. subtilis HM489 (acpS-) growth, BacTiter-Glo, 5 h
Sfp gel opt = inhibitors of Bacillus subtilis Sfp PPTase, gel-based followup | shares compounds with NTMT1 inhibitor | purified Sfp PPTase, gel-based product detection | Potency, µM (top dose mostly 250 µM), actives largely listed as inhibitors | 220 tested, 54% active
Sfp SAR2 = Sfp phosphopantetheinyl transferase inhibition, SAR round 2. shares compounds with NTMT1 inhibitor. purified Sfp enzyme, PPTase activity, qHTS. Potency, µM (titrated, usually from 57.1 µM), most hits filed as inhibitors. 230 tested, 87% active
HSD17B4 counter = HSD17B4 (human) inhibition, HPGD counter-screen. 230 tested, 10% active. shares compounds with NTMT1 inhibitor. Potency, µM (titrated, usually from 57.1 µM), hits mostly inhibitors. purified HSD17B4, estradiol/NAD+, NADH fluorescence
ALDH1A1 inh = counter-screen for HPGD inhibitors: human ALDH1A1 inhibition. shares compounds with NTMT1 inhibitor. 230 tested, 93% active. Potency, µM (top dose mostly 57.1 µM), most hits filed as inhibitors. recombinant ALDH1A1, NADH fluorescence, propionaldehyde/NAD+
NNMT inh = counter-screen for NTMT1 inhibitors: human NNMT inhibition; NNMT MTase-Glo luminescence, SAH detection; shares compounds with NTMT1 inhibitor; Potency, µM (titrated, usually from 57.1 µM), hits mostly inhibitors; 120 tested, 10% active
Target sequence (P40261 whole entry, looked up): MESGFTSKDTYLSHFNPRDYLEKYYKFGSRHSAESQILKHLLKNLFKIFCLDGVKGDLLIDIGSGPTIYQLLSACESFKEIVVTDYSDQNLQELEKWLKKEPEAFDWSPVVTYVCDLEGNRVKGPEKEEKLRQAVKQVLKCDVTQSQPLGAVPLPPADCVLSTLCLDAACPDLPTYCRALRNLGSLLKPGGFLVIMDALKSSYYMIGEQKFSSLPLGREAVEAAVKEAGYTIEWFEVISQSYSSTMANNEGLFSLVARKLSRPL
Hits are given with their value; 0 = inactive; ? = inconclusive; - = no result shown; [ ] = remark or other dose. Unless noted, the call rests on the fitted dose curve; in most records, active means well fitted curve in the direction sought with a large enough effect; inconclusive means small, poorly fitted or top-dose-only effect, or another doubt; inactive means no such curve, though single readings can be large; an effect the other way counts as inactive or inconclusive.

SMILES	HTT-AS promoter	NTMT1 inhibitor	FH mod	HTT prom inh	others
Cc1ccc(CN(C)c2ncnc3ccc(-c4ccc(CO)o4)cc23)o1	-	?	-	-	CLK4 inh-1=0.065µM
CC1(C)CC[C@]2(C(=O)O)CC[C@]3(C)C(=CCC4[C@@]5(C)CC[C@H](O[C@@H]6O[C@H](C(=O)O)[C@@H](O)[C@H](O)[C@H]6O)C(C)(C)C5CC[C@]43C)C2C1 (some centres not stated)	-	0[12.6 µM]	0	-
Cc1cc(C)nc(NC(=S)N2CCN(c3ccc(Cl)nn3)CC2)c1	-	?	-	-	Sfp qHTS opt=12µM;HM489 growth=0;Sfp gel opt=?;Sfp SAR2=3.6µM;HSD17B4 counter=0;ALDH1A1 inh=19µM
CC(C)C(O)(CO)CCO[C@@H]1O[C@H](CO[C@H]2OC[C@](O)(CO)[C@H]2O)[C@@H](O)[C@H](O)[C@H]1O (some centres not stated)	-	0	0	-
C=Cc1cc(O)cc2nc(-c3ccc(O)c(F)c3)oc12	-	13µM	0	-	NNMT inh=?
CC(O)c1ccc(-c2ccc3ncnc(N4CCOCC4)c3c2)o1 (configuration not stated)	-	?	-	-	CLK4 inh-1=0.41µM;CLK4 inh-2=1.9;DYRK1A RBC=29µM;CLK2 inh=19µM;CLK3 inh=0;DYRK1B inh=45µM;CLK1 inh=9µM
CC(=O)OC1CC2(C)C3=CCC4(C)C5C(O)C(O)C(C(C)C)C5(C)CCC4(C)C3CCC2C(C)(C)C1OC1OC(CO)C(O)C(O)C1O (configuration not stated)	-	0[12.6 µM]	0	-
CCOc1ccc(NC(=O)CSc2nc(-c3ccc(OC)cc3)nc3c2Cc2c(CO)cnc(C)c2O3)cc1	0	0	0	0
CC(=O)N1CCN(C(=S)Nc2cc(C)ccn2)CC1	-	?	-	-	Sfp qHTS opt=33µM;HM489 growth=?;Sfp gel opt=13µM;Sfp SAR2=6.5µM;HSD17B4 counter=0;ALDH1A1 inh=12µM
Cc1cnc(NC(=O)Nc2cc(Br)c(C)cc2OCC2CNCCO2)cn1 (configuration not stated)	-	?	0	-
O=C(O)c1ccc(-c2ccc3ncnc(N4CCOCC4)c3c2)o1	-	0	-	-	CLK4 inh-1=0.65µM;CLK4 inh-2=3;DYRK1A RBC=45µM;CLK2 inh=33µM;CLK3 inh=0;DYRK1B inh=34µM;CLK1 inh=46µM
